Test results taken from article PMC7862700, “An all-to-all approach to the identification of sequence-specific readers for epigenetic DNA modifications on cytosine”.

Columns and labels:
Test in all cases: DAPPL (digital affinity profiling via proximity ligation, sequencing); 10 mM Tris-HCl pH 7.5, 50 mM NaCl, 1 mM DTT, 4% glycerol, room temperature, 30 min; GST-TFs on glutathione beads, 16-mer random dsDNA library, 0.1% formaldehyde crosslink after washing; high values mean tight binding
FLI1 = target: T1, FLI1 (Homo sapiens, UniProt Q01543 1-452); settings: protein: recombinant; tags: N-terminal GST; dsDNA, one strand shown
T1 sequence: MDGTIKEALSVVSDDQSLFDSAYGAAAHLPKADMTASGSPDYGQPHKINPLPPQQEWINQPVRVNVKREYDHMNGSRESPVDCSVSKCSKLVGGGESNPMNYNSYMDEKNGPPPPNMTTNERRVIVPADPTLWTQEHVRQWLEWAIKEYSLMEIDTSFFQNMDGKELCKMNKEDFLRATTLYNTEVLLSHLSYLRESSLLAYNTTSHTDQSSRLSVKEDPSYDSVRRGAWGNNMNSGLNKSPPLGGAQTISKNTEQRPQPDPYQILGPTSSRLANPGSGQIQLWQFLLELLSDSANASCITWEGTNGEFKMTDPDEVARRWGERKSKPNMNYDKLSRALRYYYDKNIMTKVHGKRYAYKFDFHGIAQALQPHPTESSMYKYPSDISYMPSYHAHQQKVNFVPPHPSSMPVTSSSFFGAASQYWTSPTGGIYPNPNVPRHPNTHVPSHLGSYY
Method in brief: (§1)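 The binding signal reported is, for every hexamer, its read frequency for a factor over its read frequency for the tag-only sample. Reads came from pools of yeast-expressed, GST-fused human transcription factors on glutathione beads, barcoded with DNA and mixed with that sample, which were incubated with 200 nmole of a random double-stranded 16-mer DNA library in Tris/NaCl/DTT/glycerol buffer at room temperature for 30 min. After washing, the pools were crosslinked with 0.1% formaldehyde, proximity-ligated with BsaI/T4 ligase for 1 h at 37 °C, PCR-amplified and sequenced on an Illumina NextSeq500.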

ELK1 = target: T2, ELK1 (Homo sapiens, UniProt P19419 1-428); settings: protein: recombinant; tags: N-terminal GST; dsDNA, one strand shown
T2 sequence: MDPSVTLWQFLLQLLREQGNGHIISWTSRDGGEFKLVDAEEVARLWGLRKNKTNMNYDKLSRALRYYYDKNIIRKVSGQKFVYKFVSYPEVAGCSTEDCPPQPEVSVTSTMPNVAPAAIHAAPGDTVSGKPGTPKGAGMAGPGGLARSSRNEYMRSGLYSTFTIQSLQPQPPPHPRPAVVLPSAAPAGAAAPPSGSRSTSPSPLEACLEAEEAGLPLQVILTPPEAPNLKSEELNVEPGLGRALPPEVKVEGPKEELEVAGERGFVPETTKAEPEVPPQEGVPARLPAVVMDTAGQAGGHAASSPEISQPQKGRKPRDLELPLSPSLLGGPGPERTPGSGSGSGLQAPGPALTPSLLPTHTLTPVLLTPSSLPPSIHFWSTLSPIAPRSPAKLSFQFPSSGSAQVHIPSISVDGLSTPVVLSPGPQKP
Method in brief: as §1

GABPA = target: T3, GABPA (Homo sapiens, UniProt Q06546 1-454); settings: protein: recombinant; tags: N-terminal GST; dsDNA, one strand shown
T3 sequence: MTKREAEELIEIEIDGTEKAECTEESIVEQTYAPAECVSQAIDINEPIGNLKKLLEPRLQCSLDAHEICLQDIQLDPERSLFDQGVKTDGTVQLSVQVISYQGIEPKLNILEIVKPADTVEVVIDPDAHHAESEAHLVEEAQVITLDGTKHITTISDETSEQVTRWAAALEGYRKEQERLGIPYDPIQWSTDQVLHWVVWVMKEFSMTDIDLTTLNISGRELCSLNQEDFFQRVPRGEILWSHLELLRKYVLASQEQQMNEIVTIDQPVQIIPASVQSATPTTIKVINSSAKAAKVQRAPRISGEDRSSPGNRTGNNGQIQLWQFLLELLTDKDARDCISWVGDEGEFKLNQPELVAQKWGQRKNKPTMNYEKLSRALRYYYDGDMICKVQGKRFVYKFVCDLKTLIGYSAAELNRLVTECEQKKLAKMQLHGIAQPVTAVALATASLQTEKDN
Method in brief: as §1

ERG = target: T4, ERG (Homo sapiens, UniProt P11308 1-479); settings: protein: recombinant; tags: N-terminal GST; dsDNA, one strand shown
T4 sequence: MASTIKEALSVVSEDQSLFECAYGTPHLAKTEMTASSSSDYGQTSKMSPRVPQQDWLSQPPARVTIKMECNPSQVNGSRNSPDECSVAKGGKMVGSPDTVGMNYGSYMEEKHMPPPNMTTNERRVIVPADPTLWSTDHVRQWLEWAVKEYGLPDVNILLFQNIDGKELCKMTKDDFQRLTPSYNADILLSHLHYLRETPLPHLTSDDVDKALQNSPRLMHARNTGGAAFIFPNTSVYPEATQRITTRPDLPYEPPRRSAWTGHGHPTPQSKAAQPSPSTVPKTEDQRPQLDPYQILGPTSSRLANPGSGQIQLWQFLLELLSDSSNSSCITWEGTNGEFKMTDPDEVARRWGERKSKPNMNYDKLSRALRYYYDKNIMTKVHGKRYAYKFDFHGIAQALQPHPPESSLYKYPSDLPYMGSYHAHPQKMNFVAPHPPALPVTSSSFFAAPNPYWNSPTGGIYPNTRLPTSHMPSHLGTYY
Method in brief: as §1

ELF1 = ELF1 (Homo sapiens, UniProt P32519 1-619); settings: protein: recombinant; tags: N-terminal GST; dsDNA, one strand shown
Method in brief: as §1

EHF = target: T5, EHF (Homo sapiens, UniProt Q9NZC4 1-300); settings: protein: recombinant; tags: N-terminal GST; dsDNA, one strand shown
T5 sequence: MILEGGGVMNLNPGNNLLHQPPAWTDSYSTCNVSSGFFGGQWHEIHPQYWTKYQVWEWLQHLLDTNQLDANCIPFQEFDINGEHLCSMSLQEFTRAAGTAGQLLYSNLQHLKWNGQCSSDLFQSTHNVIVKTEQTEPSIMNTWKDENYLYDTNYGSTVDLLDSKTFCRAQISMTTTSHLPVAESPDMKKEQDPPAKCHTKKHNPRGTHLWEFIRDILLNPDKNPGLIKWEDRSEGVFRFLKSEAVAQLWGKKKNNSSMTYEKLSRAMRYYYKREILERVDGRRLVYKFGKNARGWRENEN
Method in brief: as §1

SPI1 = SPI1 (Homo sapiens, UniProt P17947 1-270); settings: protein: recombinant; tags: N-terminal GST; dsDNA, one strand shown
Method in brief: as §1

SPIB = SPIB (Homo sapiens, UniProt Q01892 1-262); settings: protein: recombinant; tags: N-terminal GST; dsDNA, one strand shown
Method in brief: as §1

ELK3 = target: T6, ELK3 (Homo sapiens, UniProt P41970 1-407); settings: protein: recombinant; tags: N-terminal GST; dsDNA, one strand shown
T6 sequence: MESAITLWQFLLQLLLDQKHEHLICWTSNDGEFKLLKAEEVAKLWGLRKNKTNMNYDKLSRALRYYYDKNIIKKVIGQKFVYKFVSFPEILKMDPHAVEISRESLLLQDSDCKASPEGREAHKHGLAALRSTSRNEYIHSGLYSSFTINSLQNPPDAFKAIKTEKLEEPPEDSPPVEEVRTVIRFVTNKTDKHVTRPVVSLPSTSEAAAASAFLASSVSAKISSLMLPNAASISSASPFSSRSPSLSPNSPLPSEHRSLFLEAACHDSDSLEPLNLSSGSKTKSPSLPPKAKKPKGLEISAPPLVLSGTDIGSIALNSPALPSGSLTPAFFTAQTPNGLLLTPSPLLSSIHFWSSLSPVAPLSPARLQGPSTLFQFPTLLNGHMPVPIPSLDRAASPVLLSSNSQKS
Method in brief: as §1

FEV = target: T7, FEV (Homo sapiens, UniProt Q99581 1-238); settings: protein: recombinant; tags: N-terminal GST; dsDNA, one strand shown
T7 sequence: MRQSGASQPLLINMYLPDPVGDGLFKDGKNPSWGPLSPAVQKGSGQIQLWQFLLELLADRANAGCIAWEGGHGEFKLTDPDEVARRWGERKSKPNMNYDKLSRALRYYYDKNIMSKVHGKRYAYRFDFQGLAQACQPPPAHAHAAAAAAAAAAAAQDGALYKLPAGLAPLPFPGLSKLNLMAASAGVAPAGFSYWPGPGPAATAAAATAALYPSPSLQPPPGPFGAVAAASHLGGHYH
Method in brief: as §1

ETV5 = ETV5 (Homo sapiens, UniProt P41161 1-510); settings: protein: recombinant; tags: N-terminal GST; dsDNA, one strand shown
Method in brief: as §1

HSF1 = HSF1 (Homo sapiens, UniProt Q00613 1-529); settings: protein: recombinant; tags: N-terminal GST; chain copies: 3; dsDNA, one strand shown
Method in brief: as §1

SPIC = target: T8, SPIC (Homo sapiens, UniProt Q8N5J4 1-248); settings: protein: recombinant; tags: N-terminal GST; dsDNA, one strand shown
T8 sequence: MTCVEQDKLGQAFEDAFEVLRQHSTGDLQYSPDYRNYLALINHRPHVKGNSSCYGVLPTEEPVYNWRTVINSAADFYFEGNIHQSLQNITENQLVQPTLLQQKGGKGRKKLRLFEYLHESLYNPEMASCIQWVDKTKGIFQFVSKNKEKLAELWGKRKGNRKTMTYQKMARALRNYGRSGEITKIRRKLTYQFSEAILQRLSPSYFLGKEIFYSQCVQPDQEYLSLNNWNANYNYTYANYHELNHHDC
Method in brief: as §1

ELF4 = ELF4 (Homo sapiens, UniProt Q99607 1-663); settings: protein: recombinant; tags: N-terminal GST; dsDNA, one strand shown
Method in brief: as §1

ELK4 = target: T9, ELK4 (Homo sapiens, UniProt P28324-2 1-405); settings: protein: recombinant; tags: N-terminal GST; dsDNA, one strand shown
T9 sequence: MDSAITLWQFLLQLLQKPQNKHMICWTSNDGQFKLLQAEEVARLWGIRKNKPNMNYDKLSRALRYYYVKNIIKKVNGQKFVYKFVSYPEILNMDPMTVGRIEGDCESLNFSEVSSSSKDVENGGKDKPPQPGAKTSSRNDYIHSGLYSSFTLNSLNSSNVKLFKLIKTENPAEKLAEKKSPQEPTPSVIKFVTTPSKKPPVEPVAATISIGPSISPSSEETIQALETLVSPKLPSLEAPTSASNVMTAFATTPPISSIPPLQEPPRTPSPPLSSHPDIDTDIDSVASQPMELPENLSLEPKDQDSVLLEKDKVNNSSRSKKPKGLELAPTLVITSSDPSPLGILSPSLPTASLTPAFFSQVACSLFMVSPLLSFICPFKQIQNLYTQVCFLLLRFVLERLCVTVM
Method in brief: as §1

ETV2 = target: T10, ETV2 (Homo sapiens, UniProt O00321 1-342); settings: protein: recombinant; tags: N-terminal GST; dsDNA, one strand shown
T10 sequence: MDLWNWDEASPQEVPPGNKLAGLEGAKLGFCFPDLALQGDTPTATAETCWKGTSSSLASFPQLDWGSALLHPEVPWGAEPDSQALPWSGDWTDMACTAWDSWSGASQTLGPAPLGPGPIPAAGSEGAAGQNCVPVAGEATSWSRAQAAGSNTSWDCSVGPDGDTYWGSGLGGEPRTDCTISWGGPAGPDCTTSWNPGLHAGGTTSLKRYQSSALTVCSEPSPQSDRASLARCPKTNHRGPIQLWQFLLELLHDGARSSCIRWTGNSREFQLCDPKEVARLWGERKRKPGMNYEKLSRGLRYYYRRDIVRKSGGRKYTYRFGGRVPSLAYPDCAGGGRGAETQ
Method in brief: as §1

ELF3 = target: T11, ELF3 (Homo sapiens, UniProt P78545 1-371); settings: protein: recombinant; tags: N-terminal GST; dsDNA, one strand shown
T11 sequence: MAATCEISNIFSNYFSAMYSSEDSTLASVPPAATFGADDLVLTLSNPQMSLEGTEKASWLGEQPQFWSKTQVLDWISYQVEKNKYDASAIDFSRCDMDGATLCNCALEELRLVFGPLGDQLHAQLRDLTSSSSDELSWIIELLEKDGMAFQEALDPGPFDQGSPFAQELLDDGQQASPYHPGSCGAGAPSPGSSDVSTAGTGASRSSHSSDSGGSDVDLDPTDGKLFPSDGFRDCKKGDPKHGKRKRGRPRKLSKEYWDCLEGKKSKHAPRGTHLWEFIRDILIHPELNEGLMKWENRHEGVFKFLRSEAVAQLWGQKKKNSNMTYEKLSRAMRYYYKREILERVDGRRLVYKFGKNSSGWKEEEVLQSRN
Method in brief: as §1

ETV1 = ETV1 (Homo sapiens, UniProt P50549 1-477); settings: protein: recombinant; tags: N-terminal GST; dsDNA, one strand shown
Method in brief: as §1

Sequence of ELF4 (Q99607 whole entry): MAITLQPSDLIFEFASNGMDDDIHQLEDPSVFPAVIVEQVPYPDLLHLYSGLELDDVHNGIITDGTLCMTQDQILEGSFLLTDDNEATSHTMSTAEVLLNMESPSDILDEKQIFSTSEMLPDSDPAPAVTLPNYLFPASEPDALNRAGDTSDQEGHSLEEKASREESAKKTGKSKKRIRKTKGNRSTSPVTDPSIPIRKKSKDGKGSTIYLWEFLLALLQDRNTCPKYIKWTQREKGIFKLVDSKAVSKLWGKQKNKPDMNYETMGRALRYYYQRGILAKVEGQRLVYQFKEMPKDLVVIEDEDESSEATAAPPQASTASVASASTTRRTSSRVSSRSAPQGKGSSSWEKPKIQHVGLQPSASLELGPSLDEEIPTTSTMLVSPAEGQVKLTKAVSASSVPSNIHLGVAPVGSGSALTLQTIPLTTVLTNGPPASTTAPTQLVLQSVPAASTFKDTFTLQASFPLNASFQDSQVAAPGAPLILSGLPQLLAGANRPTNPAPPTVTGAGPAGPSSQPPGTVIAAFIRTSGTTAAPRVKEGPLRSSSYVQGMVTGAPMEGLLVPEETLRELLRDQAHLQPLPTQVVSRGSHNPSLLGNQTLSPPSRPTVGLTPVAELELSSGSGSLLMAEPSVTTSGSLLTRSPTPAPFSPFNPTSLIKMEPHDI
Sequence of ETV1 (P50549 whole entry): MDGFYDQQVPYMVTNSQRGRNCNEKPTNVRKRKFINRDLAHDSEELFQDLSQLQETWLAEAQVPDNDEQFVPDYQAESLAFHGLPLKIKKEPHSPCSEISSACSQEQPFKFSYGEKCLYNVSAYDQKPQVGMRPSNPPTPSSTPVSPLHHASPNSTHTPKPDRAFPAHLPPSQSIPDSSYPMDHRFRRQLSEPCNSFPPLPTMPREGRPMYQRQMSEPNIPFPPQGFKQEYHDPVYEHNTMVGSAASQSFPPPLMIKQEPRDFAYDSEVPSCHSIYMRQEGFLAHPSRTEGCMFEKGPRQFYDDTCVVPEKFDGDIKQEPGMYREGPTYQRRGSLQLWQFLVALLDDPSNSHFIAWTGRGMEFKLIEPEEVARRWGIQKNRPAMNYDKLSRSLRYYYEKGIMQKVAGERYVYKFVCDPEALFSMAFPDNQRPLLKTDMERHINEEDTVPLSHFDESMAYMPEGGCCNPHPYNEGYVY
Sequence of HSF1 (Q00613 whole entry): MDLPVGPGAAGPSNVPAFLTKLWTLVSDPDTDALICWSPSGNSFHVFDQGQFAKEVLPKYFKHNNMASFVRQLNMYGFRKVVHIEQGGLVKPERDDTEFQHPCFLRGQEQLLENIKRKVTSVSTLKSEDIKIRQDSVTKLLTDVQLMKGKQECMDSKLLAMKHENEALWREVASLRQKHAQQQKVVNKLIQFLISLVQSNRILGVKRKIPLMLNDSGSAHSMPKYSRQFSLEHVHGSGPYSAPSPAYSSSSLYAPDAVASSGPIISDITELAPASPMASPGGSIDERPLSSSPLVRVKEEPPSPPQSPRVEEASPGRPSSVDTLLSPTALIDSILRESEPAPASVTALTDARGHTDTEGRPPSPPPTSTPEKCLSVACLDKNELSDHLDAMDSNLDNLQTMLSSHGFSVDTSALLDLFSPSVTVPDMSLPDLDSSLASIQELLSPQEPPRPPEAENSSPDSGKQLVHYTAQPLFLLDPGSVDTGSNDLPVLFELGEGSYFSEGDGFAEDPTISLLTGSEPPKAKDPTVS
Sequence of SPIB (Q01892 whole entry): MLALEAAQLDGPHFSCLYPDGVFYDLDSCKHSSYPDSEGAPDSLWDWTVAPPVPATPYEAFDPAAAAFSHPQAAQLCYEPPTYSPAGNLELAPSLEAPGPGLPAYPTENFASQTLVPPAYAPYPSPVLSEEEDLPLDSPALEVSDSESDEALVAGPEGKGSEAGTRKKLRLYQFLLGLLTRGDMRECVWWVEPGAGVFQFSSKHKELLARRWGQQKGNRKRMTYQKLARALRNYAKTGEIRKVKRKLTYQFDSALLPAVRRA
Sequence of ELF1 (P32519 whole entry): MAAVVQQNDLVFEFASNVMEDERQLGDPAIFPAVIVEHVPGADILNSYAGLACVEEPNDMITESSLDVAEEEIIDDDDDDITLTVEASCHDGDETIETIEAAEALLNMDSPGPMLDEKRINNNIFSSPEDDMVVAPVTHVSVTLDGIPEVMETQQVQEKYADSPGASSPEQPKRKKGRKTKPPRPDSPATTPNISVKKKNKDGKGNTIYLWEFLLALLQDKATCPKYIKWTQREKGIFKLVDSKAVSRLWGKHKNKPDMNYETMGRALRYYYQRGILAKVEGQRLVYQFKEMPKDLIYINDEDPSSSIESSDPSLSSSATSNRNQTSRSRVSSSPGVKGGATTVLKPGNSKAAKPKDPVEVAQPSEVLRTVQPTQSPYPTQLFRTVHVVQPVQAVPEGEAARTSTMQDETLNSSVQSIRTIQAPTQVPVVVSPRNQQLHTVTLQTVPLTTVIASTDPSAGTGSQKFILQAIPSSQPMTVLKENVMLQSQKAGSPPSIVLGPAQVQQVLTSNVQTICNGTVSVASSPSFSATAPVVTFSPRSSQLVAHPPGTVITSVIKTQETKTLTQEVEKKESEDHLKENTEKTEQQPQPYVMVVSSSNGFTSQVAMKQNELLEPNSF
Sequence of ETV5 (P41161 whole entry): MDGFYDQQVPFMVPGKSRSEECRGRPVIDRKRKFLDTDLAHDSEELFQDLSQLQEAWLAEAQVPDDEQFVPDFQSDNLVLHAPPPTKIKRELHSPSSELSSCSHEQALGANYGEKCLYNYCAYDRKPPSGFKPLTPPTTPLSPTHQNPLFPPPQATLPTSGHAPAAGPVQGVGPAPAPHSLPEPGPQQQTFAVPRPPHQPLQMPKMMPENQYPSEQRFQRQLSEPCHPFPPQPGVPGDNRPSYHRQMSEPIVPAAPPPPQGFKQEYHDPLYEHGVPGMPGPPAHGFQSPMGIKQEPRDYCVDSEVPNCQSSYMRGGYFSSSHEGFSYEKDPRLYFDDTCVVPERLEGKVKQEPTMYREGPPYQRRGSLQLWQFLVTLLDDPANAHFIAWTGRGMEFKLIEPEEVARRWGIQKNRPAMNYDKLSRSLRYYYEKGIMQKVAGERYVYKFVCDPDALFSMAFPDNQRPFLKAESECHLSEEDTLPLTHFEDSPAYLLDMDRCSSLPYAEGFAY

## TGGTTC
FLI1
  binding signal: 1.45 fold enrichment (6-mer frequency, TF over GST control)
ELK1
  binding signal: 1.33 fold enrichment (6-mer frequency, TF over GST control)
GABPA
  binding signal: 1.35 fold enrichment (6-mer frequency, TF over GST control)
ERG
  binding signal: 1.29 fold enrichment (6-mer frequency, TF over GST control)
ELF1
  binding signal: 1.28 fold enrichment (6-mer frequency, TF over GST control)
EHF
  binding signal: 1.31 fold enrichment (6-mer frequency, TF over GST control)
SPI1
  binding signal: 1.32 fold enrichment (6-mer frequency, TF over GST control)
SPIB
  binding signal: 1.37 fold enrichment (6-mer frequency, TF over GST control)
ELK3
  binding signal: 1.32 fold enrichment (6-mer frequency, TF over GST control)
FEV
  binding signal: 1.35 fold enrichment (6-mer frequency, TF over GST control)
ETV5
  binding signal: 1.44 fold enrichment (6-mer frequency, TF over GST control)
HSF1
  binding signal: 1.27 fold enrichment (6-mer frequency, TF over GST control)
SPIC
  binding signal: 1.51 fold enrichment (6-mer frequency, TF over GST control)
ELF4
  binding signal: 1.33 fold enrichment (6-mer frequency, TF over GST control)
ELK4
  binding signal: 1.36 fold enrichment (6-mer frequency, TF over GST control)
ETV2
  binding signal: 1.33 fold enrichment (6-mer frequency, TF over GST control)
ELF3
  binding signal: 1.57 fold enrichment (6-mer frequency, TF over GST control)
ETV1
  binding signal: 1.38 fold enrichment (6-mer frequency, TF over GST control)
